# Assay results: paper PMC7862700, “An all-to-all approach to the identification of sequence-specific readers for epigenetic DNA modifications on cytosine”
# Key:
# Experiment in all cases: DAPPL (digital affinity profiling via proximity ligation, sequencing); 10 mM Tris-HCl pH 7.5, 50 mM NaCl, 1 mM DTT, 4% glycerol, room temperature, 30 min; GST-TFs on glutathione beads, 16-mer random dsDNA library, 0.1% formaldehyde crosslink after washing; high values mean tight binding
# [1] = molecular target: T1, FEV (Homo sapiens, UniProt Q99581 1-238); settings: protein: recombinant; tags: N-terminal GST; dsDNA, one strand shown
# T1 sequence: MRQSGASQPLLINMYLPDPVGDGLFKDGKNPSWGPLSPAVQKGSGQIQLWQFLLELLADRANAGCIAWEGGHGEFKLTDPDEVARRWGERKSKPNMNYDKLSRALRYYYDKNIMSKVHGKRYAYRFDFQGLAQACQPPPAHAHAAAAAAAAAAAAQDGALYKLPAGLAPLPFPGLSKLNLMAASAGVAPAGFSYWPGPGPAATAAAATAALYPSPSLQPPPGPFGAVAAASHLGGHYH
# How it was run: (§1)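 Binding signal is each hexamer's read frequency for a factor divided by its frequency in the tag-only sample. The factors were GST-fused human transcription factors from yeast, captured on glutathione beads, DNA-barcoded and pooled with that sample. Pools were incubated with 200 nmole of a random double-stranded 16-mer DNA library in Tris/NaCl/DTT/glycerol buffer at room temperature for 30 min, then washed, crosslinked with 0.1% formaldehyde, proximity-ligated with BsaI/T4 ligase (1 h, 37 °C), PCR-amplified and sequenced on an Illumina NextSeq500.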
# [2] = molecular target: ETV5 (Homo sapiens, UniProt P41161 1-510); settings: protein: recombinant; tags: N-terminal GST; dsDNA, one strand shown
# How it was run: as §1
# [3] = molecular target: HSF1 (Homo sapiens, UniProt Q00613 1-529); settings: protein: recombinant; tags: N-terminal GST; chain copies: 3; dsDNA, one strand shown
# How it was run: as §1
# [4] = molecular target: ELF4 (Homo sapiens, UniProt Q99607 1-663); settings: protein: recombinant; tags: N-terminal GST; dsDNA, one strand shown
# How it was run: as §1
# [5] = molecular target: T2, ELK4 (Homo sapiens, UniProt P28324-2 1-405); settings: protein: recombinant; tags: N-terminal GST; dsDNA, one strand shown
# T2 sequence: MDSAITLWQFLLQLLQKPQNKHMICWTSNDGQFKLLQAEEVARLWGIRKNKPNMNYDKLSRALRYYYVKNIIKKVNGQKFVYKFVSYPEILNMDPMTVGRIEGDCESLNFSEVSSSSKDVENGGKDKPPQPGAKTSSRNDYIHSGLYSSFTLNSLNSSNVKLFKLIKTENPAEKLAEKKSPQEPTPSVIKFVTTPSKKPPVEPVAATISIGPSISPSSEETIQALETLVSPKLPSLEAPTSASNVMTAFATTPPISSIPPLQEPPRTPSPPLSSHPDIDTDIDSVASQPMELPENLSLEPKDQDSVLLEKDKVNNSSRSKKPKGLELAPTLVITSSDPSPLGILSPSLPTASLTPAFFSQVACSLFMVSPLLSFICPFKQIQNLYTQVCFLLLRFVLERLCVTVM
# How it was run: as §1
# [6] = molecular target: T3, ETV2 (Homo sapiens, UniProt O00321 1-342); settings: protein: recombinant; tags: N-terminal GST; dsDNA, one strand shown
# T3 sequence: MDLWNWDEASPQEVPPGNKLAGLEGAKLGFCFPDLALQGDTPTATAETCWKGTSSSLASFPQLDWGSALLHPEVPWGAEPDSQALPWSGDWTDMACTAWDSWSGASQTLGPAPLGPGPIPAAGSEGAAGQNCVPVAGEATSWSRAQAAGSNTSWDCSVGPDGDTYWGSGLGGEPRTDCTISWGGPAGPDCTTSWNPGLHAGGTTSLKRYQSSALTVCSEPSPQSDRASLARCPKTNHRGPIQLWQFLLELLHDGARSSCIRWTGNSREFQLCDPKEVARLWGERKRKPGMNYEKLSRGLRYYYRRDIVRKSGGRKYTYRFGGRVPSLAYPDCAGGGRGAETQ
# How it was run: as §1
# [7] = molecular target: T4, ELF3 (Homo sapiens, UniProt P78545 1-371); settings: protein: recombinant; tags: N-terminal GST; dsDNA, one strand shown
# T4 sequence: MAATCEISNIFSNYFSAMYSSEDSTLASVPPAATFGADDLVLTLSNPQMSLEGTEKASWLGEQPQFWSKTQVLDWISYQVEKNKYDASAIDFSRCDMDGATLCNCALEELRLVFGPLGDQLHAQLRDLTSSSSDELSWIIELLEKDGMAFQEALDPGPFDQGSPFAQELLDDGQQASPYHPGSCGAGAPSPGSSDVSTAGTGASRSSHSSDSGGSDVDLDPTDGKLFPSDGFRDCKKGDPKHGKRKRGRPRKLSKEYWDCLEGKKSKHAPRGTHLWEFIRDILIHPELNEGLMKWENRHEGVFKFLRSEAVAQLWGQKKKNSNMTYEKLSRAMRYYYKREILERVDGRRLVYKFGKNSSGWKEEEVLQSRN
# How it was run: as §1
# [8] = molecular target: CRX (Homo sapiens, UniProt O43186 1-299); settings: protein: recombinant; tags: N-terminal GST; dsDNA, one strand shown
# How it was run: as §1
# [9] = molecular target: ETV1 (Homo sapiens, UniProt P50549 1-477); settings: protein: recombinant; tags: N-terminal GST; dsDNA, one strand shown
# How it was run: as §1
# [10] = molecular target: T5, ERF (Homo sapiens, UniProt P50548 1-548); settings: protein: recombinant; tags: N-terminal GST; dsDNA, one strand shown
# T5 sequence: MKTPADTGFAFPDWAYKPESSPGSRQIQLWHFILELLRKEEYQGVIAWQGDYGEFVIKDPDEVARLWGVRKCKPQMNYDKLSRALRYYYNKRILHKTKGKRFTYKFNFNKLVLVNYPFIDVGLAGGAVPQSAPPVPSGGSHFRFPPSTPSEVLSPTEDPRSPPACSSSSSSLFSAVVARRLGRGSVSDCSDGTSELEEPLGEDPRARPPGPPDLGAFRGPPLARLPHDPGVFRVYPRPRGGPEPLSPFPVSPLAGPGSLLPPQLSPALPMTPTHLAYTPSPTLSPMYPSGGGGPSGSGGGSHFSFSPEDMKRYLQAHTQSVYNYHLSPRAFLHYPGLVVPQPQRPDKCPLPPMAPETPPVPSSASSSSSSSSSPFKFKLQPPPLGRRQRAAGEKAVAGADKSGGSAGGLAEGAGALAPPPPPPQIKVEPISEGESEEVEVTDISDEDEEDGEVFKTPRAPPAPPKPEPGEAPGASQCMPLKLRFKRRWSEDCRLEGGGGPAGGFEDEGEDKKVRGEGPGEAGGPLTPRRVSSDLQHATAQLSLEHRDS
# How it was run: as §1
# [11] = molecular target: T6, ETS2 (Homo sapiens, UniProt P15036 1-469); settings: protein: recombinant; tags: N-terminal GST; dsDNA, one strand shown
# T6 sequence: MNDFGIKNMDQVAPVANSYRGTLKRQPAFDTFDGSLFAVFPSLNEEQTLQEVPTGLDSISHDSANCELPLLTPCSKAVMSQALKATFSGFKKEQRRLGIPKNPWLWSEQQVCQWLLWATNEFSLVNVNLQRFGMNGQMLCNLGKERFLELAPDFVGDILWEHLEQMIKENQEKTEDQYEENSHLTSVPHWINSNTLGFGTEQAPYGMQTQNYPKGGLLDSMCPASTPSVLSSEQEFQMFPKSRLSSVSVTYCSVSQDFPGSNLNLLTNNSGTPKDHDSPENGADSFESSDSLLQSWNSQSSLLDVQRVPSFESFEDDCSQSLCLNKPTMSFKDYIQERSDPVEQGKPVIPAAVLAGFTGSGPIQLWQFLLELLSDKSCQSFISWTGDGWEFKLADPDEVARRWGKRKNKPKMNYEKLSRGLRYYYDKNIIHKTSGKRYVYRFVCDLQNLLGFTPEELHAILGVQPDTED
# How it was run: as §1
# [12] = molecular target: T7, SPDEF (Homo sapiens, UniProt O95238 1-335); settings: protein: recombinant; tags: N-terminal GST; dsDNA, one strand shown
# T7 sequence: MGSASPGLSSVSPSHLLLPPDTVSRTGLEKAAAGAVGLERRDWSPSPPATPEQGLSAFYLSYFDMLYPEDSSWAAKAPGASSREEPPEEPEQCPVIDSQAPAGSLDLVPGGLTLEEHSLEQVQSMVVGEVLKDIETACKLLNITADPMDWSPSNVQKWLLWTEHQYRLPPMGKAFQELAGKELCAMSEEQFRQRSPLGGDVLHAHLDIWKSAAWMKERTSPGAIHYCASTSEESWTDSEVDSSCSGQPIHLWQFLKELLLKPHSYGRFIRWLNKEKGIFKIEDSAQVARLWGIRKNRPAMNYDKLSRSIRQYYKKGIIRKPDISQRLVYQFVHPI
# How it was run: as §1
# [13] = molecular target: T8, ETV7 (Homo sapiens, UniProt Q9Y603 1-341); settings: protein: recombinant; tags: N-terminal GST; dsDNA, one strand shown
# T8 sequence: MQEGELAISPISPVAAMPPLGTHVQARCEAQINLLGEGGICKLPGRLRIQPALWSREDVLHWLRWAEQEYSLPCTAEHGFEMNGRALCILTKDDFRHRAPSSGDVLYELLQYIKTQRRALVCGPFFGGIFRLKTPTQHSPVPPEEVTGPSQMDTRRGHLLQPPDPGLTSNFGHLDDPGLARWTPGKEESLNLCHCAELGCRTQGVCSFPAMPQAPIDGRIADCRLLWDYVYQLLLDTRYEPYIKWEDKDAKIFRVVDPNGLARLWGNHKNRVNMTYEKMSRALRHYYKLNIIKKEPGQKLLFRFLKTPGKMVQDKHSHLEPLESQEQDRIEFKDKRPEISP
# How it was run: as §1
# [14] = molecular target: T9, ELF5 (Homo sapiens, UniProt Q9UKW6-2 1-255); settings: protein: recombinant; tags: N-terminal GST; dsDNA, one strand shown
# T9 sequence: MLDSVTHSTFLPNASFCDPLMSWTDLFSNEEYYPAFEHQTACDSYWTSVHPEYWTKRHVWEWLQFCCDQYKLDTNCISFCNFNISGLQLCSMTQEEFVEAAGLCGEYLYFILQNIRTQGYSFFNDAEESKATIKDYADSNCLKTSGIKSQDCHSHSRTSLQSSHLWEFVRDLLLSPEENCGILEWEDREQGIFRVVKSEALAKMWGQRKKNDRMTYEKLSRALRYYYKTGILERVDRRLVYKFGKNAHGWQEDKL
# How it was run: as §1
# [15] = molecular target: T10, ETV3 (Homo sapiens, UniProt P41162-2 1-143); settings: protein: recombinant; tags: N-terminal GST; dsDNA, one strand shown
# T10 sequence: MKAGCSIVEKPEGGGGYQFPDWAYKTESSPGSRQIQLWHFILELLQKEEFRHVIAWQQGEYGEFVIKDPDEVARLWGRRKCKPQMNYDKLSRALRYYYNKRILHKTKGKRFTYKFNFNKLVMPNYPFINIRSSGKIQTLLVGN
# How it was run: as §1
# [16] = molecular target: ETV6 (Homo sapiens, UniProt P41212 1-452); settings: protein: recombinant; tags: N-terminal GST; dsDNA, one strand shown
# How it was run: as §1
# Chain of ETV6 (P41212 whole entry): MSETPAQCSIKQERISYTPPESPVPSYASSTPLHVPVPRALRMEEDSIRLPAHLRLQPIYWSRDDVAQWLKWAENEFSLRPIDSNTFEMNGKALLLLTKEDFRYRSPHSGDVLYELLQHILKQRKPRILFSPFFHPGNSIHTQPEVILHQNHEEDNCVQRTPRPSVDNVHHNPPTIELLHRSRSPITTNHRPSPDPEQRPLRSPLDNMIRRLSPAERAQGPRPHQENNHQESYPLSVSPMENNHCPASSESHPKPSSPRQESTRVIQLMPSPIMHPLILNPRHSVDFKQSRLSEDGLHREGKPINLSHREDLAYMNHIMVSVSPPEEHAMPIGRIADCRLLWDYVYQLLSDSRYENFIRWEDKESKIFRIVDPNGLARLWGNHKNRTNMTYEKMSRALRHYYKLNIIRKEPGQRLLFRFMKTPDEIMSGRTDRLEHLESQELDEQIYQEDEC
# Chain of ETV5 (P41161 whole entry): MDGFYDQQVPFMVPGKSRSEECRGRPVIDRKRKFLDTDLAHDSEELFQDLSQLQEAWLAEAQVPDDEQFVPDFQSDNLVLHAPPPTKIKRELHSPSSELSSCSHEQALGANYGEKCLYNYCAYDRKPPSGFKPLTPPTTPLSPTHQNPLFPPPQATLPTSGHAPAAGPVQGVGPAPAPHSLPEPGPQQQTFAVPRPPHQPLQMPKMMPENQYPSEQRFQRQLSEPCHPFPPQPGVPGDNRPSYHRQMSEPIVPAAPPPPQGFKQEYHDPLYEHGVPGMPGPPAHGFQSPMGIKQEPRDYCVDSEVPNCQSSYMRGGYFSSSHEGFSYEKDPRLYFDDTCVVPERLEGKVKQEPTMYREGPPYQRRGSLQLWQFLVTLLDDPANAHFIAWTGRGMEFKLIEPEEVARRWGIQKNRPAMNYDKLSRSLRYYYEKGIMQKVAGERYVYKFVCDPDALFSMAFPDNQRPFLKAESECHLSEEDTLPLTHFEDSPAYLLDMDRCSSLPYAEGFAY
# Chain of ETV1 (P50549 whole entry): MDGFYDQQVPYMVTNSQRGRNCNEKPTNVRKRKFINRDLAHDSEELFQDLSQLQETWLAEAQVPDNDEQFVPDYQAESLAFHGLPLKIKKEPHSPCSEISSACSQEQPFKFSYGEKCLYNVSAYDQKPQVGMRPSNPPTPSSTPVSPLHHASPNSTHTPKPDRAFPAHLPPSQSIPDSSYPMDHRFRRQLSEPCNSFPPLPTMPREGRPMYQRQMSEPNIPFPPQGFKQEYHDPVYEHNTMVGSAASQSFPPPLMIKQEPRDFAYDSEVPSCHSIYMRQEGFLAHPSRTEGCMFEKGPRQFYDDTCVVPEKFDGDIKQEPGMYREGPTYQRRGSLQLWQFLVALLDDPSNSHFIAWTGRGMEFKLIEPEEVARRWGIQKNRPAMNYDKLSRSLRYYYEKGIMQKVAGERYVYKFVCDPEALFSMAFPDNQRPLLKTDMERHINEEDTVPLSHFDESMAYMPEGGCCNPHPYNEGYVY
# Chain of CRX (O43186 whole entry): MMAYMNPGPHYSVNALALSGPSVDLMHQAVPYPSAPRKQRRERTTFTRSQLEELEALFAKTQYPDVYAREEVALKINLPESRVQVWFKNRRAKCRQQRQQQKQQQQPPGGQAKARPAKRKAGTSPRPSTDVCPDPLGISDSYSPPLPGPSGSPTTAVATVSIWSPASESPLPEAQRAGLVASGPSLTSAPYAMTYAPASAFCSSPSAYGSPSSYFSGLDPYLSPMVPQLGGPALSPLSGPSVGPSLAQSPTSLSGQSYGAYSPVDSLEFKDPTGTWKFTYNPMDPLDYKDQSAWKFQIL
# Chain of ELF4 (Q99607 whole entry): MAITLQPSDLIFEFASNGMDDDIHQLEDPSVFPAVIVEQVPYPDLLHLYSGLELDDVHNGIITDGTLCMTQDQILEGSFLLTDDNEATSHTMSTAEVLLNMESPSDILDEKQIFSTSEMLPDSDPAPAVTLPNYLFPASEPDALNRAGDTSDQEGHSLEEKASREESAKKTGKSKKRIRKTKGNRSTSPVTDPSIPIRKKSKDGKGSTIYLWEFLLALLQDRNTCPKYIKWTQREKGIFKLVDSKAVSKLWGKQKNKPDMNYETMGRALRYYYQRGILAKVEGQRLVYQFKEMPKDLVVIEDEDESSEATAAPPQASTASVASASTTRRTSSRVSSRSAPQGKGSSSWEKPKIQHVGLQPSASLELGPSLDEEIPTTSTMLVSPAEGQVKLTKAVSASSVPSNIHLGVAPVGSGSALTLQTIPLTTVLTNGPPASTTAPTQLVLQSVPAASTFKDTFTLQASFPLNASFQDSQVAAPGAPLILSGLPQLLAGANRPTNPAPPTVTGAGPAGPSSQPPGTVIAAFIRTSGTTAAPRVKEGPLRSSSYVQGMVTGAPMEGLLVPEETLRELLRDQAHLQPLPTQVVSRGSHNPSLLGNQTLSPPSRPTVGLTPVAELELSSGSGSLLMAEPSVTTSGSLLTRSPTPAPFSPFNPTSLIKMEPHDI
# Chain of HSF1 (Q00613 whole entry): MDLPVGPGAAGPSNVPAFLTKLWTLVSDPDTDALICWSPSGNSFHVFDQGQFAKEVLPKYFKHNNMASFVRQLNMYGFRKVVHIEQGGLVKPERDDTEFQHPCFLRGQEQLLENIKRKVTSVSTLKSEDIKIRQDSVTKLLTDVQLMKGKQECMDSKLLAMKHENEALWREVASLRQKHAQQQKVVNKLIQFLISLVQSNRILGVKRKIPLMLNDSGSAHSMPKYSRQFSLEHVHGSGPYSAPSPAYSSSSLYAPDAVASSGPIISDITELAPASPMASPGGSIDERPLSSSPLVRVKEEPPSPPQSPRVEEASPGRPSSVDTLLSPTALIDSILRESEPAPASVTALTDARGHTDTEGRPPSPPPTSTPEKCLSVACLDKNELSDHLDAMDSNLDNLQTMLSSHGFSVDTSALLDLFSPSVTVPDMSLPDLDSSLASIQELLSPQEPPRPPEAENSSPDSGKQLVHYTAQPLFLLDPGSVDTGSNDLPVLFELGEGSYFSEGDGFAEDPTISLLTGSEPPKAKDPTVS
sequence,measurement,setting,value
AATCCA,binding signal,[1],"1.11 fold enrichment (6-mer frequency, TF over GST control)"
same,binding signal,[2],"1.07 fold enrichment (6-mer frequency, TF over GST control)"
same,binding signal,[3],"1.78 fold enrichment (6-mer frequency, TF over GST control)"
same,binding signal,[4],"1.12 fold enrichment (6-mer frequency, TF over GST control)"
same,binding signal,[5],"1.18 fold enrichment (6-mer frequency, TF over GST control)"
same,binding signal,[6],"1.03 fold enrichment (6-mer frequency, TF over GST control)"
same,binding signal,[7],"1.1 fold enrichment (6-mer frequency, TF over GST control)"
same,binding signal,[8],"2.33 fold enrichment (6-mer frequency, TF over GST control)"
same,binding signal,[9],"1.12 fold enrichment (6-mer frequency, TF over GST control)"
same,binding signal,[10],"1.11 fold enrichment (6-mer frequency, TF over GST control)"
same,binding signal,[11],"1.14 fold enrichment (6-mer frequency, TF over GST control)"
same,binding signal,[12],"1.07 fold enrichment (6-mer frequency, TF over GST control)"
same,binding signal,[13],"1.14 fold enrichment (6-mer frequency, TF over GST control)"
same,binding signal,[14],"1.05 fold enrichment (6-mer frequency, TF over GST control)"
same,binding signal,[15],"1.03 fold enrichment (6-mer frequency, TF over GST control)"
same,binding signal,[16],"1.11 fold enrichment (6-mer frequency, TF over GST control)"
